Experimental data published in PubChem BioAssay AID1852 (Sanford-Burnham Center for Chemical Genomics, 2009).
Screen size: about 2,500 compounds; about 1,100 (44%) were called active. The set was probably picked from earlier hits. This is one part of the list. Unmarked numbers belong to inactive results.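 Rule for the calls: active = inhibition above 50% at 4 µM in the single-point screen; inactive = inhibition of 50% or less.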

Assay: TNF-a-driven NF-kB reporter inhibitors, primary screen, selectivity assay for NOD1/NOD2 signaling inhibitor project, cell-based, HEK293T NF-kB-Luc, luminescence (AID 1852)
Conditions: TNF-a induced, 14 h, at 4 µM, stronger effect = higher value

Structure (SMILES) | inhibition
CCOC(=O)c1sc(NC(=O)CSc2nc3c(cc2C#N)CCCCCC3)c(C#N)c1C | 52.1% (active)
C/C(=N\NC(=O)C1COc2ccccc2O1)c1ccccn1 (configuration not stated) | 83.2% (active)
CC1(C)CC(N2CCCC2)=CC(=[N+]2CCCCCC2)C1 | 34%
O=C(O)CCSc1nnc(-c2ccc3c(c2)OCO3)o1 | 64.7% (active)
COc1cc(/C=C2\SC(N3CCC(C)CC3)=NC2=O)ccc1O | 1.4%
Cc1cc(-c2ccc(C)c(S(=O)(=O)N3CCN(c4ccc(F)cc4)CC3)c2)on1 | 41%
O=C(Nc1nc(-c2cc(F)ccc2F)cs1)c1ccccn1 | 91.2% (active)
CCN1/C(=C/c2sc(-c3ccccc3C)c[n+]2C)Sc2ccccc21 | 95.5% (active)
C/C(=N\NC(=O)c1n[nH]c2c1CCC2)c1cccs1 | 46.3%
Cc1ccccc1N1CCN(S(=O)(=O)c2nnc(NC(=O)c3ccc(F)cc3)s2)CC1 | -27.1%
O=C1NC(=O)/C(=C/c2ccccc2OCc2ccccc2)S1 | 16.2%
CC(=O)n1cc(N(C(=O)CCl)c2ccc(C)cc2)c2ccccc21 | 53.1% (active)
O=[N+]([O-])c1cc(S(=O)(=O)Nc2cccc(C(F)(F)F)c2)ccc1-n1nnc2ccccc21 | 68.7% (active)
CCc1ccc(-c2nc(CSCC(=O)N3CCN(c4ccccn4)CC3)c(C)o2)cc1 | 73.1% (active)
O=C(c1cc(COc2ccc3ncccc3c2)on1)N1CCCCCC1 | 31.2%
COc1cc(/C=C2/C(=O)NN(c3ccc(Cl)cc3)C2=O)cc(Br)c1O | -1.7%
CCn1nc(C)c(CNC(=O)c2ccc(OC3CCN(Cc4ccccn4)CC3)cc2)c1C | 50.2% (active)
CCCCCOc1ccc(/C=C/c2c([N+](=O)[O-])c(=O)n(C)c(=O)n2C)cc1 | 21.4%
CCN(c1ccc(OC)cc1)c1ncnc2nc[nH]c12 | 86.3% (active)
O=C(NCc1ccccc1)c1ccc(C2SCC(=O)N2Cc2ccccc2)cc1 (configuration not stated) | 33.1%
CC1CC(C)CN(C(=O)/C=C/c2ccc([N+](=O)[O-])s2)C1 (configuration not stated) | 60.4% (active)
COc1ccc2c(c1)-c1c(ssc1=S)C(C)(C)N2 | 92.8% (active)
COc1ccc(Cn2c(O)c(C=Nc3ccccc3C(=O)O)c3ccccc3c2=O)cc1 | 69.6% (active)
COc1ccc(NS(=O)(=O)c2ccc(NC(=O)c3ccc(CN4CCOCC4)cc3)cc2)cc1 | 37.6%
Cc1cccc(Sc2c(C=O)c3ccccc3n2C)c1 | 60.5% (active)

Structure (SMILES) | inhibition
CCOc1ccc(Nc2nc(N)c3ccccc3n2)cc1 | -144%
Cc1ccc(-c2nn(-c3ccccc3)cc2NC(=O)CCl)cc1 | -28.6%
Cc1c(-c2ccccc2)oc2c(C(=O)N3CCN(c4ccc([N+](=O)[O-])cc4)CC3)cccc2c1=O | 60.9% (active)
CC(=O)NC(=C(Cl)Cl)S(=O)(=O)c1ccccc1 | 42.6%
Cc1ccc(Cc2cnc(N3C(=N)SC(c4ccccc4)C3=O)s2)cc1 (configuration not stated) | 99.6% (active)
NC(=S)n1[nH]c(-c2ccc([N+](=O)[O-])cc2)c(N=Nc2cccc(Cl)c2)c1=O | 86.9% (active)
O=C(O)C(Cc1ccccc1)N1C(=O)/C(=C/c2cccc3ccccc23)SC1=S (configuration not stated) | 31.7%
Cc1c(C#N)c(NC(=O)CCl)n(Cc2ccccc2)c1C | 95.9% (active)
O=C(O)CSc1cc(NS(=O)(=O)c2ccc(Cl)cc2)c2ccccc2c1O | 93.9% (active)
O=C1N(Cc2cccc(Cl)c2)C[C@@H]2C[C@@H](c3cccn3-c3cccnc3)N3CCC[C@@]123 | 4.8%
Cc1cccc(-n2[nH]c3c4c(ccc3c2=O)C(=O)c2ccccc2C4=O)c1 | 37.6%
O=C1C(Cl)=C(Nc2ccc(O)cc2)C(=O)c2ccccc21 | 30.4%
O=C(O)c1cccc(-c2ccc(/C=N/n3cnc4sc5c(c4c3=O)CCCC5)o2)c1 | -30.8%
O=C(OCn1ncc(Br)c(Br)c1=O)c1ccccc1Cl | 79.3% (active)
COc1ccc(C(=O)NC(=S)N(C)C2CCCCC2)cc1Br | -14.8%
O=C1/C(=C\c2cccc([N+](=O)[O-])c2O)SC(=S)N1Cc1ccccc1 | 14.2%
Cc1ccc(-c2csc3ncnc(Sc4nnc(CN5CCCCCC5=O)o4)c23)cc1 | 93.2% (active)
COc1ccc(-c2n[nH]c(C)c2-c2ccc(OC)c(OC)c2)c(O)c1 | 28.7%
CCN1CCN(Cc2ccc(NC(=O)c3ccc(C)c(NC(=O)C(=O)c4c[nH]c5ccccc45)c3)cc2C(F)(F)F)CC1 | 26.4%
N#CC(c1cccc(Cl)c1)c1ccc2c(C(F)(F)F)cc(C(F)(F)F)nc2n1 (configuration not stated) | 55.7% (active)
CCCN(CC(=O)Nc1ccccc1C)C(=O)CCl | 93.3% (active)
COc1ccc(-n2c(C)c(C(C)=O)c3cc(OC(C)=O)ccc32)cc1 | 94.8% (active)
O=S(=O)(Nc1cccc2cccnc12)c1ccccc1 | -4%
COc1ccc(S(=O)(=O)n2ccc(C(C)Oc3ccc(-c4ccccc4)c(F)c3)n2)cc1 (configuration not stated) | 20.1%
Cc1sc2nc(CSc3ccccc3)nc(N3CCC(C(N)=O)CC3)c2c1C | 53.5% (active)

Structure (SMILES) | inhibition
O=C(Nc1ccc(Oc2cccnc2)cc1)C1CCN(Cc2cc(Cl)ccc2O)CC1 | 47.8%
COc1cc(/C=C2/C(=O)NN(c3ccc(Cl)cc3)C2=O)cc(OC)c1O | 9.3%
Cc1nc2ccc(NS(=O)(=O)c3ccc(F)c(C)c3)cc2[nH]1 | 42.8%
O=c1[nH]c(=O)n(Cc2ccco2)c2c1C(C(F)(F)F)(C(F)(F)F)N=C(c1ccc(F)cc1)N2 | 90.9% (active)
Cc1ccc(NS(=O)(=O)c2ccc3c(c2)C(=O)c2ccccc2C3=O)c(C)c1 | 2.1%
CCOc1ccc(/C=C2/Sc3ccc(C(=O)N4CCOCC4)cc3N(C)C2=O)cc1OC | 54.9% (active)
COc1ccc2cc3c(N)nn(C(=O)Cc4c[nH]c5ccccc45)c3nc2c1 | 91.9% (active)
CC(C)c1noc2ncc(C(=O)c3cc(Cl)cc(Cl)c3O)cc12 | 60.1% (active)
Cc1c(Cl)cccc1NC(=S)NNc1ncc(C(F)(F)F)cc1Cl | 28.7%
CCSc1nnc(Cc2cc(=O)[nH]c(=O)[nH]2)n1-c1cc(C)ccc1C | 16.9%
CCC1Sc2ccc(S(=O)(=O)Nc3ccc(OC)c(OC)c3)cc2NC1=O (configuration not stated) | 51.8% (active)
Cc1ccc(-n2c(-c3ccc(Br)cc3)c[n+]3c2CCc2ccc4cccnc4c2-3)cc1 | 85% (active)
CS(=O)(=O)c1ccc2nc(NC(=O)c3cccc(NS(=O)(=O)c4ccc(F)c(F)c4)c3)sc2c1 | -0.8%
N#C/C(=C(/O)COC(=O)COc1ccc(Cl)cc1)c1nc2ccccc2[nH]1 | 108% (active)
O=C(Cc1cccs1)N/N=C\c1ccc([N+](=O)[O-])s1 | 49.1%
Cc1oc2c(c1C(=O)c1ccccc1)C(=O)C(=O)c1ccccc1-2 | 104% (active)
Cc1ccc(S(=O)(=O)Nc2cccc3ncccc23)s1 | 96.4% (active)
O=C(Nc1ccc(Oc2ccccc2)cc1)C1CCN(c2c3c(nc4ncnn24)CCC3)CC1 | 62% (active)
O=C(CCc1nnc(-c2ccc(-c3ccccc3)cc2)o1)N1CCCCC1 | -6.8%
CCC(C)(C)c1ccc(Oc2ccc(N)cc2)cc1 | 75.5% (active)
Cc1c(O)ccc2c(-c3ccccc3)cc(=O)oc12 | 30.3%
COc1ccc(N(Cc2cc(=O)[nH]c3ccccc23)C(=O)CCl)cc1 | 21.4%
CC(=O)c1ccc(NC(=O)c2noc3c2CCC3)cc1 | 35.4%
CC1C/C(=C\c2cccnc2)C(=O)/C(=C/c2cccnc2)C1 (configuration not stated) | 109% (active)
O=C(N/N=C/c1ccc([N+](=O)[O-])o1)c1ccccc1-n1cccc1 | 45.7%

Structure (SMILES) | inhibition
CC1CCC/C=C/C(=O)c2c(O)cc(O)cc2CC(=O)O1 (configuration not stated) | 74.9% (active)
COc1ccc(-c2nc(NC(C)=O)sc2-c2ccccc2)cc1 | 58.1% (active)
O=C(NC(NC(=S)Nc1ccc(Cl)cc1Cl)C(Cl)(Cl)Cl)c1cccc([N+](=O)[O-])c1 (configuration not stated) | 95.7% (active)
Cc1cccc2cc(/C=N/NC(=O)c3ccccc3O)c(Cl)nc12 | 63.3% (active)
CN(c1ccccc1)S(=O)(=O)c1cc(C(=O)Nc2nc3ccccc3[nH]2)ccc1Cl | 31.3%
COc1ccc(C(C)=O)cc1COC(=O)c1cc2ccccc2cc1O | 12.5%
N#Cc1c(-c2cccs2)nc(SCc2ccc(Cl)cc2)[nH]c1=O | 31.4%
Cc1c(C)c2ccc(OCC(=O)Nc3ccccn3)c(C)c2oc1=O | 76.2% (active)
CC(=O)Nc1ccc(S(=O)(=O)Nc2ccc3c(c2)CCC3)cc1 | 85% (active)
CSC(=S)N/N=C/c1ccc(Br)cc1 | 3.9%
Cc1cc(C)c(C#N)c(SCc2nnc(-c3ccccc3)o2)n1 | 0%
COc1ccc(-c2cncnc2-c2ccc(OC)cc2O)cc1 | 79.8% (active)
O=C(Cc1ccc(Cl)cc1)Nc1ncc([N+](=O)[O-])s1 | 16.3%
COC(=O)c1ccccc1NC1=C/C(=N\S(=O)(=O)c2cccs2)c2ccccc2C1=O | 99.7% (active)
O=c1c2cc(Br)ccc2nc(-c2cccc(C(F)(F)F)c2)n1O | 65% (active)
COc1ccc(NC(=O)Nc2nnc(-c3ccncc3)s2)cc1 | 30%
COc1ccc2[nH]c(=O)c(CN(Cc3cccnc3)S(=O)(=O)c3ccccc3F)cc2c1 | 50.9% (active)
COc1ccc(CNS(=O)(=O)c2ccc3c(c2)CC(C)N3C(=O)C2CC2)cc1 (configuration not stated) | 30%
COc1cc(/C=C(/C(=O)c2cccs2)c2nc3ccccc3[nH]2)ccc1O | 31.5%
O=C(Nc1ccc(Cl)cc1)c1cccc(N2C(=O)C3C4CCC(C4)C3C2=O)c1 (configuration not stated) | 3.3%
COc1cc(CNc2ccc3[nH]c(=O)[nH]c3c2)ccc1OCc1cccc(C)c1 | 44.3%
COc1ccc(-c2cn[nH]c2-c2ccc(O)cc2O)cc1 | 51% (active)
